# Measured potencies and affinities stand elsewhere. Active and inactive are the calls of the source.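 The calls were made as follows: active = fluorescent signal decreased by at least 40%; inconclusive = no clear call, values can overlap the other calls; inactive = the rest, including activity opposite to the expected direction.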
# Assay: fibronectin fibrillogenesis inhibitors in fibroblasts, dose response, AH1F cells, Alexa488-fibronectin fluorescence, cherry-pick, set 2 (AID 1117283);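 also: AH1F fibroblasts given Alexa488-labelled fibronectin at 24 nM final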
smiles,measurement,value
C=C1C(=O)O[C@@H]2C[C@@H](C)[C@@H]3C=CC(=O)[C@@]3(C)[C@@H](O)[C@H]12,outcome,inactive

# — PubChem BioAssay AID1117283 (Broad Institute, 2014)
